Our source for the growth inhibition values is PubChem BioAssay (NCI).

About 79,000 compounds went through this panel and 15% of them were active in at least one assay; those are over-represented in the sample as a whole. Activity calls are given as the source filed them. Cut-off read from the data, not from the text of the source: active = growth inhibition above about 70%; inactive = the rest.

A short description of the assay: NCI Yeast Anticancer Drug Screen. Data for the mlh1 rad18 strain (AID 175). Particulars: S. cerevisiae mlh1 rad18 strain growth inhibition; at 50.0 µM; stronger effect = higher value. The gist of the method: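 In this whole-cell yeast screen, a strain with altered DNA damage repair is challenged with compound, and its growth is measured against matched vehicle-treated controls.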
With `CN(C)c1ncnc2c1cnn2-c1ccc(Cl)cc1`, the growth inhibition was -8.45% (inactive).
On to `CCCCC(CC)(CC(=O)O)CC(=O)O`, for which the growth inhibition is 7.1% (inactive).
Turning to `CN1C(=O)c2ccccc2N(C)C(=O)c2ccccc21`, the growth inhibition is 12% (inactive).
With `Cc1ccccc1NC=O`, the growth inhibition is -13% (inactive).
Take `Cc1ccc(C(=O)Nc2ccc([N+](=O)[O-])cc2)cc1`: the growth inhibition is -2.95% (inactive).
In the case of `O=P(O)(CP(=O)(c1ccccc1)c1ccccc1)c1ccccc1` it was 10.9% (inactive); in that of `CC(C)(O)CCC(O)C(C)(O)C1CCC2(O)C3=CC(=O)C4(O)CC(O)C(O)CC4(C)C3CCC12C` (stereo not given) (tested in a mixture with another compound), -47.7% (inactive).
In the case of `O=C(O)/C=C\C(=O)Nc1ccc(S(=O)(=O)Nc2nccs2)cc1` it was -10.1% (inactive); in that of `O=C(O)/C=C/C(=O)Nc1cc2c(cc1Br)-c1ccccc1C2O` (stereo not given), 34% (inactive).
Turning to `CC(C)CC(NC(=O)CN)C(=O)O` (stereo not given), the growth inhibition is -0.85% (inactive).
`NNC(=O)/C(=C/c1cccc([N+](=O)[O-])c1)NC(=O)c1ccccc1`: the growth inhibition is -24.1% (inactive).
With `Cc1cccc[n+]1CC(=O)c1ccccc1[N+](=O)[O-]` the figure was 8.1% (inactive); with `O=c1[nH]c(Nc2ccccc2)nc2c1ncn2CC(O)CSCCO` (stereo not given), -27.4% (inactive); with `CC(=O)NC(Cc1ccc(O)cc1)C(=O)O` (stereo not given), -3.45% (inactive).
With `O=[N+]([O-])c1ccc(NN=C2CCCCCC2)c([N+](=O)[O-])c1` the figure was -0.45% (inactive).
In the case of `CCC(C)C(NCc1ccccc1)C(=O)O` (stereo not given), the growth inhibition is -8.25% (inactive).
For the compound `COc1ccc(/C=N/NC(=O)c2ccccc2OC)cc1`, the growth inhibition was 36.1% (inactive).
Regarding `O=C1CC=C2C3CC4N(CCC45c4ccccc4N1C25)C/C3=C\CBr` (stereo not given), the growth inhibition was -5.95% (inactive).
With `O=C(NNC(=O)c1cccc2ccccc12)c1ccccc1F` the figure was -15.9% (inactive); with `CCCCCCOC(=O)C[n+]1ccc(C(N)=O)cc1`, -1.9% (inactive).
In the case of `CCCCCCCCCCCCCCCCOc1ccc(-c2cc(=O)n(C)n2C)cc1OC` it was -16.2% (inactive); in that of `O=C(O)C1NCCC1Oc1ccccc1` (stereo not given), 2.65% (inactive); in that of `CCN(CC)c1ccc(C=O)cc1`, -11.1% (inactive).
In the case of `CCc1ccc(NC(C)=O)cc1C` it was -9.9% (inactive); in that of `O=c1[nH]nc(-c2ccccc2)c2c1[nH]c1ccccc12`, -12.1% (inactive); in that of `CCOC(=O)Nc1c(O)cccc1N1CCOCC1`, -1.25% (inactive).
Regarding `O=C(/C=C/c1ccc(Cl)cc1)c1cccs1`, the growth inhibition was -7.75% (inactive).
For `O=P1(O)c2ccccc2CCc2ccccc21`, the growth inhibition was 3.4% (inactive).
With `N=C1N=C(N)C(CCCOc2cc(Cl)ccc2Cl)(CCCOc2cc(Cl)ccc2Cl)C(N)=N1` the figure was 98% (active).
With `Cc1ccc(S(=O)(=O)CC(O)(C(C)C)C(C)C)cc1` the figure was -17.4% (inactive); with `O=C(NNc1nc(N2CCOCC2)nc(N2CCOCC2)n1)c1ccccc1`, -4.3% (inactive).
`NC(=O)NC(N)=O`: the growth inhibition was 21.9% (inactive).
In the case of `Cc1ccc(-c2cc(=O)c3cc(C)c(C)c(C(=O)O)c3o2)cc1`, the growth inhibition is 10.8% (inactive).
For `[N-]=[N+]=NC(=O)c1cccc2c1Cc1ccccc1-2`, the growth inhibition was -0.4% (inactive).
With `CCc1ccccc1O` the figure was 1.4% (inactive).
Turning to `N#CC(C#N)=C1C=CC=CC=C1`, the growth inhibition was -4.4% (inactive).
Take `O=C1C(O)=C(Cl)C(=O)C(OC2=C(Cl)C(=O)C(OC3=C(Cl)C(=O)C(OC4=C(Cl)C(=O)C(Cl)=C(Cl)C4=O)=C(Cl)C3=O)=C(Cl)C2=O)=C1Cl`: the growth inhibition was 22.3% (inactive).
For `CC(C)(C)OC(=O)N1CCCC1C(=O)NCCNc1ccc(NCCNC(=O)C2CCCN2C(=O)OC(C)(C)C)c2c1C(=O)c1ccccc1C2=O` (stereo not given), the growth inhibition was -25% (inactive).
For `CCCCCCCCCCCCCCCCOc1ccc(C(=O)O)cc1`, the growth inhibition was -16% (inactive).
Take `COc1ccc(Cl)cc1NC(=O)c1ccc(C(=O)Nc2cc(Cl)ccc2OC)cc1`: the growth inhibition was 9.5% (inactive).
